Screening data as filed in PubChem BioAssay.
Sampled rows, rich in hits. Any-hit rate of the full collection: about 10%.
HPGD block = HPGD (human) dehydrogenase inhibition; P15428; purified HPGD, NADH fluorescence kinetic, PGE2 substrate; Potency, µM, usual class: inhibitors; 150,000 compounds, 4.3% hits; AID 894
Target sequence (P15428 whole entry, looked up): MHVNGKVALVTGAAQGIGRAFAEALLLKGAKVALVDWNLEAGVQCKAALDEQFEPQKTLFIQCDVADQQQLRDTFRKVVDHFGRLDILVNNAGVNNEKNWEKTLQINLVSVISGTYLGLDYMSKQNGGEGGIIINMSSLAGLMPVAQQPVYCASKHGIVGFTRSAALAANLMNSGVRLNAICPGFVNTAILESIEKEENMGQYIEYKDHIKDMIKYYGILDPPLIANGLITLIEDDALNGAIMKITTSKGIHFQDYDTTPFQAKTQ
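20 nM HPGD preincubated 15 min at room temperature with compound in 50 mM Tris-HCl pH 8, 0.01% Tween 20. Started with 1 mM NAD+ and 30 uM prostaglandin E2; NADH fluorescence (360/450 nm) read 5 times over 30-s intervals, last minus first.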
ALDH1A1 block = blocks purified human ALDH1A1 activity | P00352 | Purified ALDH1A1, NADH fluorescence, propionaldehyde substrate | Potency, µM (highest dose often 75.3 µM), usual class: inhibitors | 220,000 compounds, 7.3% hits
PNC inhibitor = blocks assembly of the perinucleolar compartment | PC3M PTB-GFP, PNC prevalence imaging, 16 h; stronger effect = lower value | activity change (PNC), negative = inhibition, % at 10 µM | 140,000 compounds, 3.1% hits | AID 2417;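 active means readout at or below -70, meaning at least 70% loss of cells showing the perinucleolar compartment, a nuclear body marking cancer cells; inconclusive means readout between -30 and a set limit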
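Read-out is percentage of cells bearing a perinucleolar compartment, from automated 20x imaging of fixed, Hoechst-stained PC3M PTB-GFP cells. Cells were seeded 4 h, then exposed 16 h to compound (23 nl of library stock) in duplicate plates.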
ALOX12 inhib = 12-hLO (ALOX12) enzyme inhibition. purified 12-hLO, xylenol orange hydroperoxide absorbance. Potency, µM (top dose mostly 57.1 µM), usual class: inhibitors. 150,000 compounds, 0.12% hits. AID 1452; active means well fitted inhibition curve with a large enough effect; inconclusive means small, poorly fitted or top-dose-only effect; further: nearly all actives have a fitted effect of over 55% in size
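Xylenol orange chromogenic assay: hydroperoxide from 12hLO oxidises Fe(II), giving red-shifted Fe(III)-XO absorbance. Conditions: 150 nM enzyme, 40 uM arachidonic acid, 25 mM Hepes pH 7.0, 0.01% Triton X-100, 30 min, room temperature.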
LMNA splice mod = changes lamin A minigene splicing in HeLa cells; 200,000 compounds, 0.01% hits; Potency, µM (doses to about 46.1 µM), actives largely listed as inhibitors; HeLa LMNA splicing GFP/RFP minigene ratio, 48 h; AID 1487; active means well fitted inhibition curve with a large enough effect in the signal ratio, with a control signal flat, not every such curve was filed as active; inconclusive means small, poorly fitted or top-dose-only effect, or effect the other way, or a change in a side signal; the % refers to the signal ratio
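S3 HeLa cells stably expressing lamin A-EGFP splicing minigene plus DsRed2, 600 cells/well, 48 h compound exposure at 37C. Laser-scanning cytometry; analysed as GFP (500-530 nm)/RFP (575-640 nm) total intensity ratio; 0.5% DMSO vehicle.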
Hits are given with their value; i = inactive; ? = inconclusive; nt = not tested or not shown; [ ] = dose if it differs, or a comment. Unless noted, the call rests on the fitted dose curve; in most records, active means well fitted inhibition curve with a large enough effect (not every such curve was filed as active); inconclusive means small, poorly fitted or top-dose-only effect, or another doubt; inactive means no such curve, though single readings can be large or run the other way.

SMILES	HPGD block	ALDH1A1 block	PNC inhibitor	ALOX12 inhib	LMNA splice mod
CCOC(=O)COc1ccc(/C=C/[N+](=O)[O-])c(OCC(=O)OCC)c1	?	?	i	i	?
O=C(/C(=C/O)N=Nc1ccccc1Cl)c1ccccc1	nt	7.9µM	nt	nt	?
Cc1cccc(NC(=O)CSC2=NN3CCCC(=O)N=C3S2)c1C	nt	32µM	nt	nt	nt
Cc1ccc(S(=O)(=O)NCC(=O)N(CC(=O)NCC2CCCO2)CC2CCCO2)cc1 (configuration not stated)	nt	i	nt	nt	nt
c1ccc2c(c1)nnn2Cc1nnc2sc(-c3ccncc3)nn12	18µM	?	i	i	i
CCSc1nc2ccccc2n1S(=O)(=O)c1ccccc1	i	i	i	i	i
CCOC(=O)CSc1nc(N)c2c3c(sc2n1)CCCC3	i	i	i	i	i
O=C(OCC(=O)N1CCc2ccccc21)c1ccc[nH]c1=O	nt	i	nt	nt	nt
COc1cccc(Cn2c(=O)cc(C)c3c(C)nn(C)c32)c1	nt	nt	nt	nt	i
C#CCCCO/N=C1/C[C@@H](O)[C@@H](O)[C@@H]2[C@@H]3C(=O)N(c4cccc(Oc5ccccc5)c4)C(=O)[C@H]3CC[C@@H]12	nt	i[13.5 µM]	nt	nt	nt
CCOC(=O)CSC1=NC(=O)/C(=C\c2ccc(OC(C)=O)cc2)S1	25µM	i	i	i	i
Cc1nnc(NC(=O)C2CCN(c3cnccn3)CC2)s1	i	i	i	i	i
O=C(NC(Nc1nc2ccc([N+](=O)[O-])cc2s1)(C(F)(F)F)C(F)(F)F)c1ccccc1Cl	i	?	-119	?	?
O=c1cc(CSc2nnc(-c3ccco3)o2)c2ccccc2[nH]1	20µM	i	i	i	i
CCCN(C(=O)C1CCN(S(=O)(=O)c2c(C)noc2/C=C/c2ccc(C)cc2)CC1)c1ccccc1F	nt	nt	nt	nt	i
COc1ccc(N2C(=O)CC(C3CCCO3)C2=O)cc1 (configuration not stated)	nt	i	nt	nt	nt
COc1ccc(C(c2c(O)cc(C)n(Cc3ccco3)c2=O)N2CCCCC2)cc1OC (configuration not stated)	nt	nt	nt	nt	i
CC(C)c1ccc(SCc2noc(C(=O)NCC3CCCO3)c2C(=O)O)cc1 (configuration not stated)	7.9µM	?	i	i	i[0.0737 µM]
CCC(C)C(=O)Nc1nc2c(s1)C(=O)CC(C)(C)C2 (configuration not stated)	i	16µM	-119	i	i
Cc1cccc(/C=N/n2c(-c3ccncc3)n[nH]c2=S)c1	16µM	i	?	i	?
CS(=O)(=O)N1CCN(c2ccc([N+](=O)[O-])c(NCc3ccccc3)c2)CC1	i	i	i	i	i
CCCCOc1ccc(/C(O)=C2/C(=O)C(=O)N(CCN(C)C)C2c2ccc(O)c(OC)c2)cc1 (configuration not stated)	i	i	i	i	i
CCc1c(-c2n[nH]c(=S)n2Cc2ccccc2)csc1C	16µM	10µM	?	?	?
N#Cc1cc(-c2ccccc2)cnc1Cl	i	3.5µM	i	i	i
CN(C)c1ncnc2ccc(-c3cccnc3)cc12	nt	i	nt	nt	?
SMILES	HPGD block	ALDH1A1 block	PNC inhibitor	ALOX12 inhib	LMNA splice mod
Cn1c(C(=O)NCc2cccc(F)c2)cc2cc(S(=O)(=O)N3CCCCC3)ccc21	nt	nt	nt	nt	i
CC1CCN(C2=C(NS(=O)(=O)c3ccc(Cl)cc3)C(=O)c3ccccc3C2=O)CC1	i	?	i	i	?
CC1CCN(c2c(NCC3CCC(C(=O)N4CCc5ccccc5C4)CC3)c(=O)c2=O)CC1 (configuration not stated)	2.5µM	i	i	i	i
Cc1nn(-c2ccccc2)c(N2CCCC2)c1/C=N/NC(=S)Nc1ccccc1F	?	?	-86	i	i
Cc1oc(=O)c(NC(=O)c2cccc(Cl)c2)cc1C(=O)c1ccccc1	32µM	8.9µM	i	i	?
O=C(NCCc1nc2ccccc2[nH]1)/C(=C/c1ccco1)NC(=O)c1ccco1	i	?	?	i	i
O=c1cc(-c2ccccc2Cl)oc2c(NS(=O)(=O)c3cc(Cl)cc(Cl)c3O)ccc(O)c12	4.5µM	10µM	i	0.28µM	?
Nc1ncn([C@H]2O[C@@H](CO)[C@@H](O)[C@@H]2O)c(=O)n1	i	i	nt	i	?
Cc1ccc(OCC(=O)OCCN2C(=O)c3ccccc3C2=O)cc1C	i	i	i	i	i
Cc1noc(C)c1C(=O)N1CCCc2ccccc21	i	25µM	i	i	i
O=C(CCc1ccc(S(=O)(=O)N2CCOCC2)cc1)OCc1nc2ccccc2s1	i	7.9µM	i	i	?
CN(c1cccc(NS(=O)(=O)c2cccs2)c1)S(C)(=O)=O	i	20µM	i	i	i
O=C(O)c1cccc(N2CCCC2=O)c1	20µM	?	i	i	i
COc1ccc(-n2c(=O)c(-c3cccs3)nc3cnc(Oc4ccccc4)nc32)cc1	i	i	nt	i	nt
CCOc1ccccc1NC(=O)CCNS(=O)(=O)c1ccc2c(c1)CCN2C(=O)C1CC1	nt	nt	nt	nt	i
S=C(Nc1ccc(Cl)cc1)NC1CCN(Cc2ccccc2)CC1	i	4µM	i	i	?
CN(CCCNC(=O)Cn1ncc2c([nH]c3ccccc32)c1=O)Cc1ccccc1	nt	nt	nt	nt	i
Cc1cc(C)nc(SCc2nc3nc(C)cc(C)n3c2Br)n1	?	?	i	i	i
O=C(CCCN1C(=O)c2cccc3cccc(c23)C1=O)N1CCN(c2ccccn2)CC1	i	i	i	i	?
COc1cc(C)c(CNc2cccc(C)c2)cc1C	i	14µM	?	i	i
Cc1cccc2sc(NNC(=O)C3COc4ccccc4O3)nc12 (configuration not stated)	28µM	i	?	i	?
CCn1c(O)c(C2=c3ccccc3=NC2=O)c2cc(Br)ccc21	nt	i	nt	nt	nt
COc1ccc(CNC(=O)c2ccc(CS(=O)(=O)c3ccccc3OC)o2)cc1	nt	nt	nt	nt	i
O=C(COc1ccc([N+](=O)[O-])cc1)Nc1ccc(C(=O)Nc2ccccc2C(=O)O)cc1	nt	13µM	nt	nt	nt
O=C(C1=C[C@@H](C2CC2)C[C@@H](OCCCCO)O1)N1CCOCC1	nt	32µM	nt	nt	nt
SMILES	HPGD block	ALDH1A1 block	PNC inhibitor	ALOX12 inhib	LMNA splice mod
S=C(Nc1ccccn1)c1ccccn1	8.9µM	3.5µM	i	i	i
Cc1nnc(NC(=O)c2ccc3c(c2)C(=O)N(CCC(C)C)C3=O)s1	i	?	i	i	i
COc1ccc(CNC(=O)CSc2ccsc2[N+](=O)[O-])cc1	nt	14µM	nt	nt	nt
O=C(COc1ccccc1)NCC(c1ccc(Cl)cc1)N1CCCCC1 (configuration not stated)	nt	nt	nt	nt	i
CN(c1ccccc1C(=O)Nc1ccc(S(=O)(=O)N2CCCC2)cc1)S(C)(=O)=O	i	13µM	i	i	i
Cn1c(=O)c2c(nc(CN3CCC(C(N)=O)CC3)n2CCc2ccccc2)n(C)c1=O	i	4.47µM	i	i	i
CCCCNC(=O)CCNS(=O)(=O)c1ccc(Br)cc1	i	i	i	i	i
COC(=O)[C@@]1(Cc2ccc(OC)cc2)[C@H]2c3cc(C(=O)N4CCCC4)n(CCN4CNCC4=O)c3C[C@H]2CN1C(=O)c1ccccc1	i	i	nt	i	nt
COc1ccccc1Nc1ccc(C(=O)NC2CCCCC2)cn1	16µM	i	i	i	i
